According to PubChem BioAssay AID1822 (The Scripps Research Institute Molecular Screening Center, 2009):
Out of some 290,000 compounds screened, about 3,500 (1.2%) were called active. This is one part of a sample in which actives are shown more often than they occur. Values without a mark were called inactive.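 Rule for the calls: active = inhibition above the campaign mean inhibition over all tested compounds plus 3 SD (cut at about 28% in these data); inactive = the rest.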

These compounds were tested on M18 aspartyl aminopeptidase (Plasmodium falciparum 3D7) (assay: inhibition of P. falciparum M18 aminopeptidase – biochemical, QFRET, recombinant enzyme, primary screen (AID 1822;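 note: 0% = plate median of test compound wells and 100% = 2 mM ZnCl2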)). Details: recombinant PfM18AAP, H-Glu-NHMec fluorogenic cleavage; at 7.35 µM; active compounds read high.
Oc1ccc(-n2nnnc2SCc2c(F)cccc2Cl)cc1 gave an inhibition of 9.59%. CC(=O)Nc1ccc(NC(=O)[C@@H](NC(=O)c2cccc(C)c2)C(C)C)cc1 showed an inhibition of -0.5%. CC(/C=C/C1(O)C(C)CC(=O)CC1(C)C)OC1OC(CO)C(O)C(O)C1O (stereo not given) was tested, and the inhibition was 49.9% (active). Cc1nc2ccc(S(=O)(=O)NCC(=O)O)cc2s1 was tested, and the inhibition was 51.8% (active). CC1Cc2cc(/C(O)=C3\C(=O)C(=O)N(Cc4cccnc4)C3c3ccccc3F)ccc2O1 (stereo not given) showed an inhibition of 7.22%. With CC(C)CCNC(=O)c1ccc2c(Cl)c3c(nc2c1)CCC3 the inhibition was -8.56%. CC(=O)c1cnc(Nc2nc(C)c3cc(C)ccc3n2)nc1C was tested, and the inhibition was 1.6%. With CCc1ccc(C(CNc2nc(C(F)(F)F)nc3ccccc23)N(C)C)cc1 (stereo not given) the inhibition was 2.51%. With COc1ccccc1NC(=O)c1ccc2nc(N3C(=O)CCC3=O)sc2c1 the inhibition was -4.36%. Work on O=C(Nc1cccc(O)c1)c1ccc(C(=O)c2ccccc2)o1 yielded an inhibition of -0.92%. With COc1ccc(CN2CCCC(N3CCc4ccccc4C3)C2)c(O)c1 (stereo not given) the inhibition was 1.47%. For Cc1ccc(C2Nc3cccc4cccc(c34)N2)cc1, the inhibition was 19.1%. Cc1ccc(NC2CCCN(C(=O)CCC3(C)CC3)C2)cc1C (stereo not given) showed an inhibition of 12.1%. With O=C(CN1C(=O)CSC1=O)N1CCCC(Nc2ccc(F)cc2)C1 (stereo not given) the inhibition was -12.5%. With COc1ccccc1-c1nnc(SCC(=O)Nc2cc(C)on2)o1 the inhibition was 39.2% (active). Cc1ccc2nc(-c3ccncc3)cc(C(=O)Nc3ccncc3)c2c1 was tested, and the inhibition was 1.48%. Work on Cc1nc2ccccc2c(=O)n1Cc1ccc([N+](=O)[O-])cc1 yielded an inhibition of -5.86%. CCCCNC(=O)C1CCC(=O)N1CCc1ccccc1 (stereo not given) gave an inhibition of -7.08%. CC(C)(C)c1ccc(C(=O)N2CCC(C(=O)N3CCCCC3)CC2)cc1 was tested, and the inhibition was -4.18%. With NS(=O)(=O)c1ccc(Nc2nc(-c3ccccc3)cs2)cc1 the inhibition was 2.74%. O=C(NCCO)C(=O)NCC(c1ccc2c(c1)OCO2)N1CCN(c2ccc(F)cc2)CC1 (stereo not given) was tested, and the inhibition was 2.98%. For CCS(=O)(=O)Nc1ccc(C(=O)NCCSc2ccccc2)cc1, the inhibition was -4.1%. For Nn1cnnc1N/N=C/c1cc([N+](=O)[O-])c(Cl)cc1Cl, the inhibition was 30% (active). Compound O=c1c2ccccc2nc(N/N=C/c2ccccc2)n1O has an inhibition of 3.06%. For O=C(CN1CCN(c2ccccc2)CC1)Nc1ccc(F)cc1, the inhibition was -1.61%. CCC1(CC)Cc2ccccc2-c2nc(CCl)[nH]c(=O)c21 was tested, and the inhibition was 2.03%. With COc1ccc(-c2csc(Nc3ccc(O)cc3)n2)cc1 the inhibition was 28.1% (active). CC1CC2=C(CC1/C=N/NC(N)=S)C(C)(C)CCC2 (stereo not given) was tested, and the inhibition was 30.5% (active). Work on O=c1c2cc(-c3ccccc3)sc2nc2n1N=C(c1cccs1)CS2 yielded an inhibition of 6.06%. CCOc1ccccc1N1CCN(C(=S)Nc2ccc(S(N)(=O)=O)cc2)CC1 showed an inhibition of 9.49%. CCn1ccnc1CNC(=O)CC1C(=O)NCCN1Cc1ccc(F)cc1Cl (stereo not given) was tested, and the inhibition was 33.7% (active). Cc1cc(C)nc(Nc2n[nH]c(-c3ccccc3N)n2)n1 was tested, and the inhibition was -3.26%. In the case of COc1ccc(NC(=O)c2sc3nc(C)nc(N4CCN(c5ccccn5)CC4)c3c2C)c(OC)c1, the inhibition was -4.65%. In the case of CCOC(=O)c1c(NC(=S)NC(=O)c2ccco2)sc2c1CCCC2, the inhibition was 6.75%. Compound Cc1nn(CC(=O)NC2CCCCC2)c(=O)c2cccn12 has an inhibition of -6.41%. Work on CCCc1cc(=O)n2[nH]c(C)c(-c3ccc(Cl)cc3)c2n1 yielded an inhibition of -3.86%. CN1CCN(S(=O)(=O)c2ccc(NC(=S)NC(=O)C3CC3)cc2)CC1 was tested, and the inhibition was 3.06%. Cc1ccc(OCC(=O)Nc2ccc(C(=O)O)cc2NC(=O)COc2ccc(C)c(C)c2)cc1C gave an inhibition of 0.26%. For O=C(c1cnn(-c2ccc(Cl)cc2)c1)c1ccccc1O, the inhibition was -0.75%. CC1CCN(C(=O)C2CCN(S(=O)(=O)N3CCC4(CC3)OCCO4)CC2)CC1 showed an inhibition of -6.53%. Work on CC(C)c1nc2sc3c(c2c(=O)n1N)CC(C)(C)OC3 yielded an inhibition of -0.21%. With Oc1ccc(N=Cc2c(O)ccc3ccccc23)cc1 the inhibition was 28.4% (active). With CC(=O)c1ccc(NC(=O)CCc2nnc3ccc(NCc4ccco4)nn23)cc1 the inhibition was 46.3% (active). Compound COC(=O)[C@@H]1CCCN1C(=O)c1cc(COc2cccc3cccnc23)on1 has an inhibition of 3.55%. In the case of CC(C)c1ccc(S(=O)(=O)NC2CCCC2)cc1, the inhibition was -8.03%.
